The record followed here is PubChem BioAssay (NCATS).

Results filed as inconclusive are left out. A number with no mark means an inactive call. Active and inactive are the calls of the source. Calls come from the whole dose curve; as a rule, active = well fitted cell-killing curve with a large enough effect; inconclusive = small, poorly fitted or top-dose-only effect, or effect the other way; inactive = no such curve, though single readings can be large or run the other way.

Test [1] is described as follows: Quantitative High-Throughput drug screen in 47 multiple myeloma cell lines against the NCATS MIPE library collection: MM1S_ATCC cell viability assay (AID 1918980). Note: nearly all actives have a fitted effect of over 45% in size. A digest of the protocol:
(§1)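 ATP-based CellTiter-Glo luminescence after 48 h drug exposure (37 °C, 5% CO2) of 500 myeloma cells per well. DMSO-only wells set 100% viability, media-only wells 0%; MIPE 4.0 library added by pin tool.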

Test [2] is described as follows: Quantitative High-Throughput drug screen in 47 multiple myeloma cell lines against the NCATS MIPE library collection: MM1R_ATCC cell viability assay (AID 1918981). Note: nearly all actives have a fitted effect of over 35% in size. A digest of the protocol: as §1
Test [3] can be described thus: Quantitative High-Throughput drug screen in 47 multiple myeloma cell lines against the NCATS MIPE library collection: LP1_DSMZ cell viability assay (AID 1918982). Note: nearly all actives have a fitted effect of over 35% in size. In a few lines: as §1
The nature of test [4]: Quantitative High-Throughput drug screen in 47 multiple myeloma cell lines against the NCATS MIPE library collection: KMS28PE_JCRB cell viability assay (AID 1918983). Note: nearly all actives have a fitted effect of over 35% in size. In a few lines: as §1
A short description of test [5]: Quantitative High-Throughput drug screen in 47 multiple myeloma cell lines against the NCATS MIPE library collection: L363_DSMZ cell viability assay (AID 1918984). Note: nearly all actives have a fitted effect of over 40% in size. A digest of the protocol:
as §1

Test [6] in a line: Quantitative High-Throughput drug screen in 47 multiple myeloma cell lines against the NCATS MIPE library collection: KMS34_JCRB cell viability assay (AID 1918985). Note: nearly all actives have a fitted effect of over 40% in size. In a few lines: as §1
Test [7] can be described thus: Quantitative High-Throughput drug screen in 47 multiple myeloma cell lines against the NCATS MIPE library collection: OCIMY7_PLB cell viability assay (AID 1918987). Note: nearly all actives have a fitted effect of over 65% in size. The note with it: OCI-MY7 myeloma viability, CellTiter-Glo ATP, 48 h; viability (% of DMSO): at 45.8 µM (top of the series). In a few lines:
as §1
On the technique in general: ATP-based viability assays read luminescence as a measure of living cells.

A short description of test [8]: Quantitative High-Throughput drug screen in 47 multiple myeloma cell lines against the NCATS MIPE library collection: OCIMY5_PLB cell viability assay (AID 1918988). Note: nearly all actives have a fitted effect of over 65% in size. In a few lines:
as §1

Test [9] in a line: Quantitative High-Throughput drug screen in 47 multiple myeloma cell lines against the NCATS MIPE library collection: OPM1_PLB cell viability assay (AID 1918989). Note: nearly all actives have a fitted effect of over 40% in size. A digest of the protocol:
as §1

Test [10] can be described thus: Quantitative High-Throughput drug screen in 47 multiple myeloma cell lines against the NCATS MIPE library collection: SKMM1_PLB cell viability assay (AID 1919863). Note: nearly all actives have a fitted effect of over 35% in size. The conditions noted are these: SKMM1 myeloma viability, CellTiter-Glo ATP, 48 h; viability: active compounds read low. A digest of the protocol:
as §1

One may read the viability as a read-out of living cells in per cent, often relative to untreated cells.
Potency is the fitted concentration of half-maximal effect.

Consider `C=CCNc1c(O)cc2c(O)c1C[C@@H](C)C[C@H](OC)[C@@H](O)[C@@H](C)C=C(C)[C@H](OC(N)=O)[C@@H](OC)C=CC=C(C)C(=O)N2`, for which the Potency in [1] was 1.18 µM (active); in test [2], 0.526 µM (active); in [3], 1.87 µM (active); in [4], 0.418 µM (active); in test [5], 0.0332 µM (active); in test [6], 0.296 µM (active). Further, the Potency is 0.209 µM (active) in test [7], 0.235 µM (active) in [8], 0.526 µM (active) in test [9] and 0.264 µM (active) in [10].

On to `O=C1CSC(=O)N1C(CCc1ccncc1)COc1ccc(-c2cccc([N+](=O)[O-])c2)cc1` (configuration not stated), for which the Potency in [1] is 0.935 µM (active); in [2] it was 2.35 µM (active); in test [3], 5.9 µM (active); in [4], 9.35 µM (active); in test [6] it was 8.33 µM (active); in test [7], 20.9 µM (active). Besides, the Potency in [8] is 2.35 µM (active); in [9], 16.6 µM (active). In addition, the Potency entry in [5] is “inactive”.

Consider `C[C@H](NCc1ccc(OCc2cccc(F)c2)cc1)C(N)=O`, for which the Potency is 9.35 µM (active) in test [1]; 7.43 µM (active) in test [2]; 11.8 µM (active) in test [3]; 9.35 µM (active) in test [4]; 1.48 µM (active) in test [5]; 10.5 µM (active) in test [6]. Further, the Potency is 3.32 µM (active) in test [7], 7.43 µM (active) in [8], 2.64 µM (active) in test [9] and 18.7 µM (active) in [10].

With `CN(CC(=O)N(Cc1ccc(C2CCCCC2)cc1)c1ccc(C(=O)O)c(O)c1)S(=O)(=O)c1c(F)c(F)c(F)c(F)c1F`, the Potency was 7.43 µM (active) in test [1]; 8.33 µM (active) in test [2]; 20.9 µM (active) in test [3]; 29.6 µM (active) in [4]; 9.35 µM (active) in [5]; 20.9 µM (active) in test [6]. Besides, the Potency in [7] is 8.33 µM (active); in test [8], 18.7 µM (active).

For `COC(=O)[C@H](CCCN=C(N)N)NS(=O)(=O)c1ccc(C)cc1`, the Potency entry in [1], in [2], in test [3], in test [4], in test [5] and in test [6] was “inactive” each time. Moreover, the Potency result in test [8] and in test [9] was “inactive” in each case. The viability in test [10] is 122%.

For `C[C@@]12C(=O)OC(=O)[C@@]1(C)C1CCC2O1`, the Potency in test [1] is 1.66 µM (active); in [2], 2.35 µM (active); in [3], 3.72 µM (active); in [4], 2.35 µM (active); in [5], 3.72 µM (active); in test [6], 0.833 µM (active). The Potency in [7] is 0.743 µM (active); in test [8], 2.96 µM (active); in test [9], 0.372 µM (active); in [10], 7.43 µM (active).

`NC(=NCCCCCCN=C(N)N=C(N)Nc1ccc(Cl)cc1)N=C(N)Nc1ccc(Cl)cc1`: the Potency in [1] was 2.09 µM (active); in [2], 7.43 µM (active); in [3] it was 11.8 µM (active); in [4] it was 16.6 µM (active); in [5], 8.33 µM (active); in test [6] it was 11.8 µM (active). The Potency in test [7] is 2.96 µM (active); in [9] it was 2.64 µM (active); in [10] it was 11.8 µM (active).

As to `NC[C@H]1O[C@H](O[C@H]2[C@@H](O)[C@@H](O[C@H]3O[C@H](CO)[C@@H](O)[C@H](N)[C@@H]3O)[C@H](N)C[C@@H]2N)[C@H](N)C[C@H]1O`, the Potency result in [1], in test [2], in [3], in test [4], in [5] and in [6] was “inactive” throughout. Besides, the Potency entry in [8] was “inactive”.

For the molecule `COc1cc(C)c(Sc2cnc(NC(=O)c3ccc(CNC(C)C(C)(C)C)cc3)s2)cc1C(=O)N1CCN(C(C)=O)CC1` (configuration not stated), the Potency in test [1] is 4.18 µM (active); in test [2], 5.9 µM (active); in [3] it was 16.6 µM (active); in [4], 9.35 µM (active); in test [5], 2.96 µM (active); in test [6], 14.8 µM (active). Also, the Potency is 3.32 µM (active) in test [7], 16.6 µM (active) in test [8], 16.6 µM (active) in [9] and 20.9 µM (active) in [10].

`Oc1cc(-c2nc(-c3ccccc3)[nH]c2-c2ccncc2)ccc1Cl`: the Potency in test [1] was 4.69 µM (active); in test [2], 14.8 µM (active); in test [4] it was 20.9 µM (active); in test [5] it was 0.332 µM (active); in test [6] it was 16.6 µM (active); in test [8], 18.7 µM (active). Further, the Potency in [9] was 14.8 µM (active); in [10], 16.6 µM (active). Further, the Potency result in [3] is “inactive”.

As to `CC(C)C[C@H](NC(=O)CNC(=O)c1cc(Cl)ccc1Cl)B1OC(=O)CC(CC(=O)O)(C(=O)O)O1` (some centres not stated), the Potency in test [1] is 0.0418 µM (active); in test [2] it was 0.0296 µM (active); in [3] it was 0.0743 µM (active); in test [4], 0.0526 µM (active); in test [5] it was 0.0833 µM (active); in test [6] it was 0.0469 µM (active). Moreover, the Potency in test [7] is 0.0296 µM (active); in test [8], 0.0264 µM (active); in [9], 0.0372 µM (active); in [10] it was 0.209 µM (active).

Turning to `CCC(C=C[C@@H]1OC(=O)C=C[C@H]1C)=C[C@H](C)CC=CC(C)=C[C@@H](C)C(=O)[C@@H](C)[C@H](O)[C@@H](C)CC(C)=CC(=O)O`, the Potency in [1] is 0.0156 µM (active); in test [2], 0.0098 µM (active); in test [3], 0.0277 µM (active); in test [4], 0.0247 µM (active); in [5] it was 0.0078 µM (active); in test [6], 0.022 µM (active). The Potency is 0.0392 µM (active) in test [7], 0.0098 µM (active) in test [8], 0.0311 µM (active) in test [9] and 0.022 µM (active) in test [10].

Consider `Nc1cccc2c1C(=O)N(C1CCC(=O)NC1=O)C2=O` (configuration not stated), for which the Potency in test [1] was 0.526 µM (active); in test [2], 2.09 µM (active); in [4], 0.0833 µM (active); in test [6], 0.0021 µM (active); in [8], 10.5 µM (active). For the same molecule, the Potency result in [3] and in [5] was “inactive” in each case.

Consider `O=c1ccn([C@@H]2O[C@H](CO)[C@H](O)[C@@H]2F)c(=O)[nH]1`, for which the Potency in test [1] is 5.26 µM (active). Moreover, the Potency entry in test [2], in test [3], in test [4], in test [5], in [6] and in test [8] was “inactive” throughout. Besides, the Potency entry in [9] was “inactive”. Besides, the viability in test [10] is 118%.
